Design in all cases: scale not given: direction of the effect not stated beside the values
Assay [1] deals with Protein translocase subunit SecA (Escherichia coli (strain K12)) (UniProt P10408). Briefly: Assay to Identify E. coli SecA ATPase Inhibitors. In kind it is functional. The settings on record: 30 µM.
The target of assay [2] is T1, Ubiquitin-activating enzyme e1, putative (Leishmania donovani (strain BPK282A1)) (UniProt E9BSI1).
T1 sequence (whole entry): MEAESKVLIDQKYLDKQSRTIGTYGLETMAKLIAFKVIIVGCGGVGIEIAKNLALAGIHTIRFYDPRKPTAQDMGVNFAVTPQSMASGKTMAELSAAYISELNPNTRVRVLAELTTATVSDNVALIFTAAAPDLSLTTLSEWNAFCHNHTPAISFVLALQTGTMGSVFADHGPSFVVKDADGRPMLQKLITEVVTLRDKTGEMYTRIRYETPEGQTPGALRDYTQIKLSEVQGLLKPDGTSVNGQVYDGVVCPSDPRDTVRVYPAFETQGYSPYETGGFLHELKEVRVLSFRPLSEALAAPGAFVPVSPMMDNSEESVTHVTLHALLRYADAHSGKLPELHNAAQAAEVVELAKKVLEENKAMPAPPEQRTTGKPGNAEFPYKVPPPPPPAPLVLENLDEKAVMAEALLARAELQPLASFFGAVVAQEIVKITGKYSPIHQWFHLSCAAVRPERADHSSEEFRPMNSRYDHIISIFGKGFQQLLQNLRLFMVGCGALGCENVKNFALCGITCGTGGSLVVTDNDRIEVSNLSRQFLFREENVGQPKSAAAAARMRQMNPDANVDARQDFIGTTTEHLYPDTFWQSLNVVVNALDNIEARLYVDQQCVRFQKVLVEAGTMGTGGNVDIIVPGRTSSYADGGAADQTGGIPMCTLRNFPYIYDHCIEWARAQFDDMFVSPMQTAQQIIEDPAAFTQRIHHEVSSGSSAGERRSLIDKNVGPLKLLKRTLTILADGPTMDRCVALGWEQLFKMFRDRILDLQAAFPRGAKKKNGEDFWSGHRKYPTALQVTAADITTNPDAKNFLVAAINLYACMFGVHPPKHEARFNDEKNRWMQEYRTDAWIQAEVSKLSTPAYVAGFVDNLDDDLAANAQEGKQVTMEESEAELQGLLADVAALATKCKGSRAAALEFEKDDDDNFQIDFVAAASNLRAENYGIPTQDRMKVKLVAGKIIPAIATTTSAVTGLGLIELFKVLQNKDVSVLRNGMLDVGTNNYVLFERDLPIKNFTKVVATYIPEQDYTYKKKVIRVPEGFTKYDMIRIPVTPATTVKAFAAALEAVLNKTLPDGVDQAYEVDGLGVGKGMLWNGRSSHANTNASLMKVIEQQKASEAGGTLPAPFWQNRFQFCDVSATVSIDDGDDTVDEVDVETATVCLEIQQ
Briefly: Leishmania donovani Ubiquitin Activating Enzyme (LdE1). In kind it is functional. The conditions noted are these: 30 µM.

Assay [3] has as its target AMP-activated protein kinase, AMPK (Homo sapiens) (UniProt P54646+O43741+P54619+Q9UGJ0+Q9Y478+Q13131+Q9UGI9). Put plainly: AMP-dependent Kinase enzyme assay. An in vitro enzyme assay that detects ADP turnover that is directly proportional to AMPK activity. This uses naive AMPK that is activated during the assay with MK-8722. In kind it is functional. The conditions noted are these: 30 µM.

In assay [4] the target is Sialic acid-binding Ig-like lectin 9 (Homo sapiens) (UniProt Q9Y336). Put plainly: Hs-Siglec9 ALPHAscreen SOP 20170721. The conditions noted are these: 10 µM. On the technique in general: In Alpha technology, singlet oxygen from a donor bead excites a nearby acceptor bead.
The next assay concerns Trypanosoma cruzi. Put plainly: Trypanosoma cruzi phosphomannomutase and mannose-1-phosphate guanylyltransferase assay. In kind it is functional. The conditions noted are these: 10 µM.
The target in assay [5] is T2, Arginase-2, mitochondrial (Homo sapiens) (UniProt P78540).
T2 sequence (whole entry): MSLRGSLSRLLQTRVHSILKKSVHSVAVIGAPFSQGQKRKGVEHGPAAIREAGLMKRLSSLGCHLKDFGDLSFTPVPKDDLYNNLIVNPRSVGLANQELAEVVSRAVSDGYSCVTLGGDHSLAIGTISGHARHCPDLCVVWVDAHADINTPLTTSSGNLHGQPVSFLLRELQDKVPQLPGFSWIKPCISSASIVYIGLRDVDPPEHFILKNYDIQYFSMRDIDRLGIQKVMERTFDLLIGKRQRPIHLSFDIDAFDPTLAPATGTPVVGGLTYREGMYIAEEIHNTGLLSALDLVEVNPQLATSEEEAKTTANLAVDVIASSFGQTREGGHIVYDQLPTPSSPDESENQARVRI
Briefly: in vitro enzyme assay to detect the production of urea directly proportional to the activity of Arginase II. Note: in the data most compounds retested in dose-response had high values. In kind it is functional. The settings on record: 33.3 µM.

Assay [6] deals with T3, Proteasome subunit beta (Trypanosoma cruzi) (UniProt O96673).
T3 sequence (whole entry): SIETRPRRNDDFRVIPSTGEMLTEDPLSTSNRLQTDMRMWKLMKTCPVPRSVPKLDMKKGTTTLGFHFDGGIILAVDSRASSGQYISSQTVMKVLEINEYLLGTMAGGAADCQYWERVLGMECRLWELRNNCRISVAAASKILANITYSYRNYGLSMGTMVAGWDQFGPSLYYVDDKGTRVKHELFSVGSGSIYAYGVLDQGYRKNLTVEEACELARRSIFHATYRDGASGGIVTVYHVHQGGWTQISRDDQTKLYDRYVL
Put plainly: Trypanosoma cruzi proteasome chymotrypsin-like activity (TcProtChymo) assay. Note: in the data most compounds retested in dose-response had high values. In kind it is functional. The settings on record: 9.37 µM.

Another assay is filed under the species Homo sapiens. Put plainly: To identify inhibition of the IFN signalling (Jak-Stat) pathway via expression of an eGFP reporter gene under the control of an IFN-stimulated response element (ISRE) containing MxA promoter. In kind it is functional. The settings on record: 30 µM. For orientation: A reporter such as luciferase makes a cellular process visible.
The target of assay [7] is T4, Tyrosyl-tRNA synthetase, putative (Trypanosoma cruzi (strain CL Brener)) (UniProt Q4DSP6).
T4 sequence (whole entry): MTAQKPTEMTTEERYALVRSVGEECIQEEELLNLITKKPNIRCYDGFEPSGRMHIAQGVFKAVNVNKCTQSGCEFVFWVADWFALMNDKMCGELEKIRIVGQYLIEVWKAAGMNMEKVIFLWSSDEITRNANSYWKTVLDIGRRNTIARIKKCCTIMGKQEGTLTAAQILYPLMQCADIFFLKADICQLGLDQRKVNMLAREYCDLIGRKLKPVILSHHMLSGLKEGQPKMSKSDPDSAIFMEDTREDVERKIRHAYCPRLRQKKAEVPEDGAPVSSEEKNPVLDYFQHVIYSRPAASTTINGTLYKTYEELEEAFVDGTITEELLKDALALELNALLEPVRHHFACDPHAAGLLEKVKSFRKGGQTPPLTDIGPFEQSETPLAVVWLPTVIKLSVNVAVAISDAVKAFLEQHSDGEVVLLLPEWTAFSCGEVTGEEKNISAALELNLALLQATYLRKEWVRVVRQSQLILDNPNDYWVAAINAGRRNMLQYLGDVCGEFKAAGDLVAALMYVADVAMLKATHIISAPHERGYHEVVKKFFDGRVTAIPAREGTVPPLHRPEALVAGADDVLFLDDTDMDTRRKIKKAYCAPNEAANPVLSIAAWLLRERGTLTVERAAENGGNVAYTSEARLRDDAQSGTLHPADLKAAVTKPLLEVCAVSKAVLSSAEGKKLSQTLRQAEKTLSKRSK
Put plainly: Trypanosoma cruzi tyrosyl tRNA synthetase (TcYRS) _High Tyrosine SOP. Note: in the data most compounds retested in dose-response had high values. In kind it is functional. The settings on record: 30 µM.

Assay [8] deals with T4, Tyrosyl-tRNA synthetase, putative (Trypanosoma cruzi (strain CL Brener)). Put plainly: Trypanosoma cruzi tyrosyl tRNA synthetase (TcYRS) SOP. In kind it is functional. The conditions noted are these: 30 µM.
In assay [9] the target is Chromo domain-containing protein 1 (Saccharomyces cerevisiae (strain ATCC 204508 / S288c) (Baker's yeast)) (UniProt P32657). Put plainly: ScCHD-1 Enzyme Inhibition Assay. Note: in the data most compounds retested in dose-response had high values. The conditions noted are these: 30 µM. In kind it is functional.

Consider eight compounds from ChEMBL document CHEMBL3988442, “University of Dundee, Small-Polar-MMV Screening Library” (2021).

For some of these results: Results with a measured potency or affinity are listed apart.

Chromo domain-containing protein 1 (Saccharomyces cerevisiae (strain ATCC 204508 / S288c) (Baker's yeast)), sequence (P32657 whole entry, the tested form may be a part): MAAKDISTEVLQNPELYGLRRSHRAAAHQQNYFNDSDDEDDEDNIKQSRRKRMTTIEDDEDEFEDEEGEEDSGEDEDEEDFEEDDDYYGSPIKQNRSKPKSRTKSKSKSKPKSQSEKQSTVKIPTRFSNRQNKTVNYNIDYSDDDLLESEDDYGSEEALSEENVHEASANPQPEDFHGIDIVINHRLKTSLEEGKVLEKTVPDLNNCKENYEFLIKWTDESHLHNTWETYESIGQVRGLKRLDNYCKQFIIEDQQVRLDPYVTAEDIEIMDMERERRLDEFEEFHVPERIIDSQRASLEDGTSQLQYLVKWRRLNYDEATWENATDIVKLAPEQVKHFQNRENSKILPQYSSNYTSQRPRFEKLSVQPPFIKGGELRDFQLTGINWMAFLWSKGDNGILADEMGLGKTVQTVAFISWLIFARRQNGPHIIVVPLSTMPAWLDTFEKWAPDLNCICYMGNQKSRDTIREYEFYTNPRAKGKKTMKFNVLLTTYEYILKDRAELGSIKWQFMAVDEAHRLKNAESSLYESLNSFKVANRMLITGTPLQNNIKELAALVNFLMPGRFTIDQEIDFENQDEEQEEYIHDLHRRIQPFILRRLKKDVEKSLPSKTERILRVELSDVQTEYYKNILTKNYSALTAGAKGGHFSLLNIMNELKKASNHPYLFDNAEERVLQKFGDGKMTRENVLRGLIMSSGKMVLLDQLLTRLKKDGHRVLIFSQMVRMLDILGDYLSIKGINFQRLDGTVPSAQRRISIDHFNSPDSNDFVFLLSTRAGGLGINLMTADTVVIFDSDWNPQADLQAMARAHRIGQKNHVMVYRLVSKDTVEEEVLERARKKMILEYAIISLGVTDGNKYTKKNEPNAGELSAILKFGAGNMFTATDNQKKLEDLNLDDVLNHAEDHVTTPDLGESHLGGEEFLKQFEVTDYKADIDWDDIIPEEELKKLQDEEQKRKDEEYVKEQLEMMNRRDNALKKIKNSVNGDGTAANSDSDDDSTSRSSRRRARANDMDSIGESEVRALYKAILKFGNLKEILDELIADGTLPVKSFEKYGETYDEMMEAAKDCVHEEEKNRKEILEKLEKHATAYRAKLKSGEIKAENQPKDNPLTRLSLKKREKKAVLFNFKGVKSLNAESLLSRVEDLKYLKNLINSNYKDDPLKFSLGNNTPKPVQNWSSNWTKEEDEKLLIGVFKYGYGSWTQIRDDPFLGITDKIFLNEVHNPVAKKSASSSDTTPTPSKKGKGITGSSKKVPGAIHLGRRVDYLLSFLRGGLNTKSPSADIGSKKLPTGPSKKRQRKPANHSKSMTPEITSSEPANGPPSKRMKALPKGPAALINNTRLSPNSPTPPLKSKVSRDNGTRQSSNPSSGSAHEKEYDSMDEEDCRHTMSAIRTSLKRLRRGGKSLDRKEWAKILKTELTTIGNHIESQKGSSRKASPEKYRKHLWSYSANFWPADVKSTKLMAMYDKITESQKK
Protein translocase subunit SecA (Escherichia coli (strain K12)), sequence (P10408 whole entry): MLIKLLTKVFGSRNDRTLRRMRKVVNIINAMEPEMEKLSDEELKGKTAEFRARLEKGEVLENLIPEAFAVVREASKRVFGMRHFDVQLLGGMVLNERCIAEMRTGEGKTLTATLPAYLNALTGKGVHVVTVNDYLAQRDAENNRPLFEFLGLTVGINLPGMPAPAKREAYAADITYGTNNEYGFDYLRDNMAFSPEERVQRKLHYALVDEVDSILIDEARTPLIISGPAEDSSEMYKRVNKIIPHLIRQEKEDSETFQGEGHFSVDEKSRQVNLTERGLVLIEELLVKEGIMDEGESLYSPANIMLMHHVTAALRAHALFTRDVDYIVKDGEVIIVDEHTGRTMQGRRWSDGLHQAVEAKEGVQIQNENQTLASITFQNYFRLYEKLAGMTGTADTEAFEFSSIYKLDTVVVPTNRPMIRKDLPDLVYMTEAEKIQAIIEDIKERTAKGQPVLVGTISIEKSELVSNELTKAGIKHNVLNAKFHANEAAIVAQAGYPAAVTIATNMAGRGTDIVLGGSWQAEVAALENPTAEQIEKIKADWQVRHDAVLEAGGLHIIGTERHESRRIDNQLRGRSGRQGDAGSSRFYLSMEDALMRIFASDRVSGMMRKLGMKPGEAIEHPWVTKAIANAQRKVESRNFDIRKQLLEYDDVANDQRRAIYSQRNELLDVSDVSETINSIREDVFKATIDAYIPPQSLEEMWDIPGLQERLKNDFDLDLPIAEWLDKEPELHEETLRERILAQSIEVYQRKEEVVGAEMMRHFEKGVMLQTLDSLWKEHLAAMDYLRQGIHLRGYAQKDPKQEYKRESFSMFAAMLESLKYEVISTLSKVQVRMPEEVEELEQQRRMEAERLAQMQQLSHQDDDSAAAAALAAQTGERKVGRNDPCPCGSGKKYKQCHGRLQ
Sialic acid-binding Ig-like lectin 9 (Homo sapiens), sequence (Q9Y336 whole entry): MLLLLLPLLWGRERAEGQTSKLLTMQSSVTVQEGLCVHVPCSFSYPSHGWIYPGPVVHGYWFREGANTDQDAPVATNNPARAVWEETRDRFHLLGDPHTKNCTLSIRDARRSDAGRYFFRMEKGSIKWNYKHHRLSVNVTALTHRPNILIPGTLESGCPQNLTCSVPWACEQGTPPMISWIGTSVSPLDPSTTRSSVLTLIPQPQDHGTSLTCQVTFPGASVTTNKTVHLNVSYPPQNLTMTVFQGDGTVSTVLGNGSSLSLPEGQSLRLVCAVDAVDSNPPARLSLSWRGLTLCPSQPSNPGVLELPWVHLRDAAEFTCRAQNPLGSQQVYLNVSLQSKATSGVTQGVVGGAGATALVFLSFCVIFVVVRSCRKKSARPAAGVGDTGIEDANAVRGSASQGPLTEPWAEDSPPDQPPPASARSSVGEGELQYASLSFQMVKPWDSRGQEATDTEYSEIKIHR

As to `CN(C)CC1(O)CCN(S(=O)(=O)c2ccc(F)c(F)c2)C1` (stereo not drawn), the Percent Effect in [1] is -6.44%; in assay [2] it was 23%; in assay [3], -0.681%; in [4] it was -1.29%; in the assay with Trypanosoma cruzi, 5.34%; in assay [5], -3.48%. For the same compound, the Percent Effect in assay [6] was 20.9%; in the assay listed under Homo sapiens it was 1.49%; in assay [7] it was 3.23%; in assay [8], 6.49%; in assay [9] it was -21.7%.
In the case of `Cn1cc(Cl)cc1C(=O)N1CCCN(Cc2cccs2)CC1`, the Percent Effect in assay [1] was -2.72%; in [2] it was -10.5%; in assay [3], 7.51%; in assay [4], -1.79%; with Trypanosoma cruzi it was 1.32%; in assay [5], 1.53%. The Percent Effect in assay [6] was -1.34%; in the assay filed under Homo sapiens, -3.88%; in assay [7] it was 4.41%; in [8], 0%; in assay [9], 7.24%.
Take `Cc1nn(C)c(C)c1C1COCCN1C(=O)c1cnc(N)c(Cl)c1` (stereo not drawn): the Percent Effect was -2.77% in assay [1]; 23.4% in assay [2]; 2.76% in assay [3]; -1.47% in assay [4]; -2.62% in the assay on Trypanosoma cruzi; 0.356% in assay [5]. Further, the Percent Effect in assay [6] was 10.1%; in the assay listed under Homo sapiens it was 4.22%; in assay [7], 3.88%; in assay [8], 19.5%; in [9], -7.54%.
With `O=C(NCc1ccoc1)Nc1ccc(CN2CCOC2=O)cc1`, the Percent Effect is -4.58% in assay [1]; 1.39% in assay [2]; 6.74% in [3]; -4.22% in assay [4]; -6.12% in the assay on Trypanosoma cruzi; 0% in [5]. The Percent Effect is 15.1% in [6]; 24.8% in the assay filed under Homo sapiens; 0% in [7]; -5.13% in assay [8]; -2.04% in [9].
As for `CN1CC[C@H](c2ccccc2)[C@@H]2[C@H]1CCCCN2C(=O)c1cnccn1`, the Percent Effect in [1] was -2.95%; in assay [2], -4.05%; in assay [3], 7.03%; in [4], 1.21%; in the assay on Trypanosoma cruzi, 3.75%; in assay [5] it was -5.34%. In addition, the Percent Effect in assay [6] was 10.8%; in the assay listed under Homo sapiens, 3.3%; in [7], 4.3%; in [8], 3.9%; in assay [9], -14%.
Consider `CCN1CCN(Cc2ccnc(-c3cccnc3)n2)CC1`, for which the Percent Effect in assay [1] is -8.52%; in [2], 20.3%; in [3], 0.102%; in [4], 1.94%; with Trypanosoma cruzi, -0.79%; in assay [5] it was -1.62%. The Percent Effect is 15.3% in assay [6]; -6.28% in the assay listed under Homo sapiens; 4.3% in assay [7]; 16.9% in [8]; -29.4% in assay [9].
As to `Cc1ncccc1OC1(C(=O)NCCNc2ccccc2)CCNCC1`, the Percent Effect in [1] is -3.81%; in [2] it was 2.7%; in assay [3], -15.1%; in assay [4], 6.77%; with Trypanosoma cruzi, 3.48%; in [5] it was -1.91%. The Percent Effect in [6] is 5.86%; in the assay listed under Homo sapiens it was 20.1%; in [7] it was 5.82%; in [8], 9.76%; in [9] it was -4.02%.
On to `Cc1nc(CN2CCCC(NCCOc3ccccc3)C2)no1` (stereo not drawn), for which the Percent Effect is -2.53% in assay [1]; 2.53% in assay [2]; -4.3% in assay [3]; -3.12% in assay [4]; -1.98% in the assay with Trypanosoma cruzi; 2.28% in [5]. For the same compound, the Percent Effect in [6] is 28.9%; in the assay listed under Homo sapiens, -12.5%; in assay [7] it was 2.46%; in [8], -1.27%; in assay [9], -6.02%.
